Results reported in PubChem BioAssay AID1531 (NMMLSC, 2009).
“And” between values parts separate entries of the source, which are not always exact repeats. Equal values may be shown once. About 3,300 (1.1%) of roughly 290,000 compounds were called active. Cut-off read from the data, not from the text of the source: active = binding response below about 67% or above about 130%; inconclusive = no clear call, values can overlap the other calls; inactive = in between. Only a selection was taken, and actives are over-represented in it overall.

biological target: Mitogen-activated protein kinase kinase kinase 2 (Homo sapiens) (UniProt Q9Y2U5); test: wildtype MEKK2 PB1-MEK5 interaction, increase or decrease – biochemical, multiplex bead flow cytometry, Alexa488-MEK5, primary screen (AID 1531); conditions: Alexa488-MEK5 binding to MEKK2 WT, at 10 µM, actives lie on both sides

Binding response (% of control), active:
Cc1onc(-c2ccccc2Cl)c1C(=O)OCC(=O)c1ccccc1 -2% [inhibitor]
Cc1cccc(OCC(O)CN2CCN(CCN3C(=O)c4cccc5cccc(c45)C3=O)CC2)c1C (configuration not stated) 146%
COc1cccc(Nc2ncccc2C(=O)O)c1 4% [inhibitor]
COC(=O)c1c(NC(=O)COC(=O)[C@@H](NS(=O)(=O)c2ccccc2)C(C)C)sc2c1CCC2 1% [inhibitor]
CCN(CC)CCOCCOc1ccc(Cl)c2ccccc12 7% [inhibitor]
COc1ccccc1OCCNCC(O)COc1cccc2[nH]c3ccccc3c12 (configuration not stated) 166% and 155% and 213%
O=C(Nc1ccc2c(c1)OCO2)c1sc2cc(Cl)ccc2c1Cl 19%
Cc1ccc(NC(=S)N(CCCN2CCCC2)Cc2cccn2Cc2ccc(Cl)cc2)cc1 181%
CCCCCCCCCCOC(=O)Cn1c(COc2ccc(C)cc2)[n+](C)c2ccccc21 319%
CN(C)CCCNC(=S)N1CCN(c2nc(-c3ccccc3)cs2)CC1 149%
CCOc1ccc2nc(N(CCCN(C)C)C(=O)c3ccc(C(=O)c4ccccc4)cc3)sc2c1 155%
COc1cccc(OCC(=O)NNC(=O)c2cnccn2)c1 2% [inhibitor]

Binding response (% of control), inactive:
O=C(Cn1cnc([N+](=O)[O-])n1)NCCc1ccccc1 100%
CCOC(=O)c1ccc(N2C(=O)CC(N3CCN(C(=O)c4ccccc4)CC3)C2=O)cc1 (configuration not stated) 96%
C=C(C)COc1ccc(-c2ncncc2-c2ccc(OC)cc2)c(O)c1 100%
Cc1cc(C(=O)NC2CCN(Cc3ccccc3)CC2)n[nH]1 98%
O=C(Nc1cccc(Br)c1)c1ccc2snnc2c1 97%
CCCCN(CCCC)CCNC(=O)CN1C(=O)COc2ccc(S(=O)(=O)N3CCOCC3)cc21 103%
COC(=O)c1c(NC(=O)CCCC(=O)O)sc2c1CCCCC2 98%
O=C(CN1CCN(C2CCCCC2)CC1)Nc1ccccc1N1CCCCC1 109%
COc1ccc(C(=O)Nc2ccnn2C2CCN(Cc3ccncc3)CC2)cc1 101%
COc1cccc2sc(N(CCCN(C)C)C(=O)CCS(=O)(=O)c3ccccc3)nc12 105%
Cc1ccc(NS(=O)(=O)c2cc3c(cc2C)NC(=O)CO3)cc1 98%
O=C(c1noc2c1CCCC2)N1CCc2ccccc2C1 97%
CS(=O)(=O)N(CC(=O)N1CCCCCC1)c1cccc(Cl)c1Cl 108%
C/C=C/C(=O)OCc1csc(CC(=O)Nc2ccccc2C)n1 94%
COC(=O)C(C)n1cnc2c(nnn2-c2cccc(Cl)c2)c1=O (configuration not stated) 106%
COc1ccc(Cl)cc1-n1c(=S)sc2c(=O)n(-c3ccc(F)cc3)c(SCC(=O)O)nc21 101%
OC(COc1cccc2ccccc12)CN1CCN(c2ccccn2)CC1 (configuration not stated) 105%
O=C(NCCc1ccccc1)C1CC1 103%
CC(NS(=O)(=O)c1ccc(Br)cc1)C(=O)NCC1CCCO1 (configuration not stated) 100%
CCN1C(=O)N[C@@H](CCc2ccccc2)C(C(=O)OC)=C1C 94%
COc1ccc(CCn2c(NCCCN3CCOCC3)nc3c2c(=O)[nH]c(=O)n3C)cc1 103%
COc1cc(OC)c2ccc(=O)oc2c1C(CCN1CCN(c2ccccc2)CC1)c1ccc2c(c1)OCO2 (configuration not stated) 110%
OC(CNCc1ccc2c(c1)OCO2)COc1ccccc1 (configuration not stated) 93%
O=C(NCC1CC1)c1onc(CSc2ccccc2)c1C(=O)NCC1CC1 95%
C=CCOc1cccc(C2C(C(=O)c3ccc(C)o3)=C(O)C(=O)N2CCCn2ccnc2)c1 (configuration not stated) 98%
COc1ccccc1CC(=O)NCCc1c[nH]c2ccccc12 101%
O=C(CNC(=O)OCc1ccccc1)NC1CCCCNC1=O (configuration not stated) 100%
Cc1nc(-c2ccc(Cl)cc2)sc1C1(C)CC(c2ccc(Br)cc2)=NO1 (configuration not stated) 95%
O=C(Nc1cnn(Cc2ccc(Cl)cc2)c1)C1CCCC1 110%
C#CCOCCOCCOCCNc1nc(N2CCN(C(=O)[C@H](Cc3ccc(O)cc3)n3cc(C(N)CC(C)C)nn3)CC2)nc(N2CCN(C(=O)[C@H](CCC(=O)O)n3cc(C(N)[C@H](C)CC)nn3)CC2)n1 (some centres not stated) 106%
COc1ccccc1CNS(=O)(=O)c1c(C)[nH]c(C)c1C(=O)N1CCCCC1 101%
O=C1CCN(Cc2ccccc2)CCN1[C@H](CSc1ccccc1)c1ccccc1 90%
COc1ccc(CCOC(=O)CNC(=O)c2ccc(Cl)cc2Cl)cc1 86%
Cc1cc([N+](=O)[O-])ccc1NC(=O)c1ccc(NC(=O)C(C)C)cc1 101%
CCOC(=O)c1c(-c2ccc(-c3ccccc3)cc2)csc1NC(=O)CCC(=O)O 97%
CCOC(=O)C(Cc1ccc(N)cc1)N1C(=O)c2ccccc2C1=O (configuration not stated) 106%
CCC(C(=O)OCCN(CC)CC)c1ccccc1 (configuration not stated) 101%
O=C(O)c1cc(S(=O)(=O)N(Cc2ccccc2)c2cccc(C(F)(F)F)c2)ccc1Cl 108%
CC(Sc1nnc(CNC(=O)c2ccccc2F)n1C)C(=O)Nc1nccs1 (configuration not stated) 101%
CCc1nnc(SCc2cccc(F)c2)nc1CC 103%
CCc1ccc2nc(N(CCCN(C)C)C(=O)c3ccc4c(c3)OCCO4)sc2c1 116%
COCC1CCN(C(=O)CCc2nnc(C3(c4ccc(Cl)cc4)CCC3)o2)C1 (configuration not stated) 103%
CC(=O)c1ccc(S(=O)(=O)N(C)CCCC(=O)N(C)Cc2ccccc2F)cc1 105%
COc1ccc(CNC(=O)C2CCN(S(=O)(=O)c3ccc(SC)cc3)CC2)cc1 105%
CCC(C)N1CC(=O)N2Cc3[nH]c4ccccc4c3C[C@H]2C1=O (some centres not stated) 109%
CCc1nnc(NC(=O)CCN(c2ccc(C)cc2)S(=O)(=O)c2ccccc2)s1 108%
CC1(C)CC[C@]2(C(=O)O)CC[C@]3(C)C(=CCC4[C@@]5(C)CC[C@H](O)C(C)(C)C5[C@H](O)C[C@]43C)[C@@H]2C1 (some centres not stated) 100%
CC1CCN(c2ccc([N+](=O)[O-])cc2C(N)=O)CC1 95%
COc1cc(NC(=O)NCC2CCN(Cc3ccc(C)cc3)CC2)cc(OC)c1OC 113%
CCc1cccc(C)c1NC(=S)N(CCCN1CCN(C)CC1)Cc1cccs1 100%
